Compound activity (PubChem BioAssay)
Beta apoptosis = inhibitors of cytokine-induced beta cell apoptosis, primary screen, luminescence. AID 435005, 2010. INS-1E cytokine-induced death, ATP luminescence, 48 h; percent of positive-control rescue, neutral wells zero. protection from apoptosis, % (test concentration not listed). actives 0.8% (n = 300,000);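 active means Every replicate reaches about 75%, or at least half do and their mean reaches it too, limit read from the data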;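 further: 0% = cytokine-treated negative control wells and 100% = positive control rescue; higher means more ATP so stronger rescue from cytokine killing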
697 NFkB inh = inhibitors of PMA/ionomycin-induced NF-kB reporter, 697 cells, primary screen, B-cell NF-kB inhibitor project, cell-based, luminescence, uHTS. 697 B-cell NF-kB luciferase reporter, 16 h. actives 0.33% (n = 330,000). AID 435022, 2010. inhibition, % at 4 µM; in the data active means inhibition above about 35%
Gli-Sufu block = Gli-Sufu pathway antagonists, primary screen, luciferase luminescence, Sufu-KO-LIGHT cells, uHTS | inhibition, % at 5 µM | Sufu-KO-LIGHT fibroblasts, Gli luciferase reporter luminescence | actives 0.74% (n = 340,000);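 active means inhibition above about 55%, limit read from the data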;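 further: 0% = DMSO-treated cells and 100% = wells with medium but no cells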
Jurkat NFkB inh = inhibitors of induced NF-kB luciferase reporter, primary screen, TCR NF-kB activation inhibitor project, cell-based, luminescence, uHTS | Jurkat, PMA/ionomycin-induced NF-kB luciferase reporter | inhibition, % at 4 µM | actives 0.53% (n = 330,000); in the data active means inhibition above about 50%
Gli-Sufu confirm = Gli-SUFU pathway antagonists, confirmation, single concentration, luciferase luminescence, Sufu-KO-LIGHT cells | actives 40% (n = 2,500) | AID 602428, 2012 | shares compounds with Gli-Sufu block | inhibition, % at 5 µM | Gli luciferase reporter;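 active means mean inhibition at 5 µM reaching about 45%, limit read from the data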;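 further: plate controls were DMSO-treated cells for no effect and wells lacking cells for full effect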
SufuKO cytotox = cytotoxicity in Sufu-KO-LIGHT cells, confirmation, cytotoxicity control for Gli-SUFU antagonist project, cell-based, ATP luminescence, single concentration. shares compounds with Gli-Sufu block. cytotoxicity, % at 5 µM. actives 32% (n = 2,500). AID 651994, 2013;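 active means mean cytotoxicity at 5 µM above about 25%, limit read from the data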;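 further: cells exposed to compound overnight for roughly 16 to 18 hours; plate controls were DMSO wells with cells for no effect and medium without cells for full effect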
Wnt3a cs = Wnt3a reporter signal inhibition, confirmation, counter-screen for Gli-SUFU antagonist project, Wnt-LIGHT cells, luminescence, single concentration; shares compounds with Gli-Sufu block; Wnt3a-driven luciferase reporter; inhibition, % at 6.25 µM; actives 20% (n = 2,500); AID 651995, 2013;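 active means mean inhibition above about 25%, limit read from the data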
Starred values were filed as active, the others as inactive; . = no result given. Hits are enriched below; roughly 1.8% of the tested compounds scored in any of these assays.

SMILES	Beta apoptosis	697 NFkB inh	Gli-Sufu block	Jurkat NFkB inh	Gli-Sufu confirm	SufuKO cytotox	Wnt3a cs
O=C(NN1CCOCC1)c1cc(-c2cccc(Cl)c2)nc2ccccc12	3	7	3	5	.	.	.
C=CCNc1nc(Cl)nc(Nc2ccc([N+](=O)[O-])cc2)n1	4	5	1	9	.	.	.
COCCSc1nc2c(c(=O)[nH]c(=O)n2C)n1CCCc1ccccc1	6	-12	52	4	9	3	-32
O=S(=O)(c1cc(C(F)(F)F)ccc1Cl)N1CCN(c2ncnc3ccccc23)CC1	.	-33	61*	35	61*	19	44*
C=C1C(=O)OC2C=C(CO)C3OC3C3OC3(C)CC(OC(=O)/C(=C/C)COC(C)=O)C12 (stereo not drawn)	.	.	68*	.	61*	19	57*
O=C(Nc1ccccc1)Nc1cccn(Cc2c(F)cccc2Cl)c1=O	2	7	-61	-15	.	.	.
O=c1c2ccccc2nc(COc2ccccc2)n1/N=C/c1c[nH]c2ccccc12	3	-4	2	-12	.	.	.
COC(=O)NCC(c1ccco1)N1CCN(c2ccc(F)cc2)CC1 (stereo not drawn)	-7	7	52	3	14	9	-25
Cc1cc(C)c2c(N=NN3CCCCC3)[nH]nc2n1	.	-10	-17	-2	.	.	.
O=C(C1CCCN(c2ncnc3c2nc2n3CCCCC2)C1)N1CCN(c2ccc(Cl)cc2)CC1 (stereo not drawn)	10	-44	-2	-3	.	.	.
Nc1nc2n(n1)C(c1ccco1)CC(c1ccc(Cl)cc1Cl)N2 (stereo not drawn)	8	5	50	-4	8	11	6
C=CCOc1c(Cl)cc(CNCCC)cc1Cl	-3	5	-28	5	.	.	.
Cc1ccsc1/C=N/Nc1nc(=O)[nH]nc1C	62	-72	33	-19	.	.	.
CSc1nc(C)cc(Oc2ccc(=O)[nH]n2)n1	.	20	-1	14	.	.	.
Cc1ccc(C)c(N2CC(O)(c3cccs3)[N+]3=C2CCCC3)c1 (stereo not drawn)	7	14	62*	3	50*	27*	-14
COc1cccc(NC(=O)CNC(=O)[C@@H]2Cc3ccccc3CN2C(=O)OC(C)(C)C)c1	-3	7	65*	11	24	9	-27
Cc1ccc2c(c1)C(=O)CC(O)(C(F)F)O2 (stereo not drawn)	-3	6	55*	7	11	-1	9
CN(C(=O)c1ccc(NC(=O)Cc2cccc(NC(=O)C3CCCN(C(=O)C4CCC4)C3)c2)cc1)C1CCCC1 (stereo not drawn)	-2	-14	57*	-5	18	-3	-9
COc1ccc(CNCC(O)(c2ccc(F)cc2)c2ccc(F)cc2)cc1OC	18	-23	65*	-16	23	36*	-41
FC(F)(F)c1nc(-c2cccs2)ncc1-c1nnnn1-c1ccc(Cl)cc1	45	-34	58*	15	58*	39*	1
CCN(c1ccc(F)cc1)S(=O)(=O)c1ccc2[nH]cc(C(=O)NCCCN3CCOCC3)c(=O)c2c1	2	6	-4	6	.	.	.
COC(=O)c1cccc(C(=O)N2CCCC(CNC(=O)c3ccccc3Cl)C2)c1 (stereo not drawn)	0	-2	-11	0	.	.	.
CN1CCN(C(CNC(=O)C(=O)Nc2ccc3c(c2)OCO3)c2ccc(F)cc2)CC1 (stereo not drawn)	.	-15	54	-21	20	9	-11
CCCCOc1ccc(C(=O)NCCCC(=O)N2CCCCC2)cc1	1	0	68*	-7	30	12	-13
C=CSc1sc(Cl)c(N(C)C)c1[N+](=O)[O-]	-3	11	-6	9	.	.	.
SMILES	Beta apoptosis	697 NFkB inh	Gli-Sufu block	Jurkat NFkB inh	Gli-Sufu confirm	SufuKO cytotox	Wnt3a cs
CN1CCN(c2nc(NCc3ccco3)nc(N)c2[N+](=O)[O-])CC1	-2	19	9	-2	.	.	.
Fc1ccc(Cn2nnnc2CN2CCN(C3CCCC3)CC2)cc1	-3	5	93*	-1	18	-11	0
O=C(NCCc1c[nH]c2ccccc12)c1ccc(F)cc1F	-2	-39	-28	-39	.	.	.
COc1ccccc1N1CCN(C(=O)c2cc3sccc3n2C)CC1	-8	-1	92*	-1	8	-6	-17
CC(=O)c1ccc(NC(=O)C2CCN(S(=O)(=O)c3cccnc3)CC2)cc1	-2	8	5	22	.	.	.
O=C(O)c1ccc(N2C(=O)C3C4c5ccccc5C(Br)(c5ccccc54)C3C2=O)cc1 (stereo not drawn)	-11	9	66*	-3	17	10	6
Cc1ccc(Cn2nnc3c(=O)[nH]c(C4CCN(S(=O)(=O)c5ccccc5F)CC4)nc32)cc1	-7	14	51	21	13	2	-9
O=C(N/N=C/c1ccccc1)c1ccco1	4	-33	-20	-3	.	.	.
O=C(Nc1ccc2oc(-c3ccncc3)nc2c1)c1ccccc1	0	-19	85*	-9	21	1	-25
Cc1nnc(C)c2c(C)n(-c3ccccc3)c(C)c12	.	-8	59*	-2	37	14	-15
COc1cc2c(c(OC)c1OC)-c1ccc(N(C)CC(OC)OC)c(=O)cc1[C@@H](NC(C)=O)CC2	30	-197	57*	47	58*	34*	-75
CCc1[nH]nc(C(=O)N2CCCC(C(=O)c3cccc(OC(C)C)c3)C2)c1C (stereo not drawn)	0	1	17	1	.	.	.
C/C(=N\NC(=O)c1ccccc1)c1c(C)[nH]n(-c2ccccc2)c1=O	14	15	8	-2	.	.	.
CCc1cc2c(=O)n(Cc3ccco3)c(SCC(=O)NCC3CCCO3)nc2s1 (stereo not drawn)	-4	-11	18	2	.	.	.
Cn1c(N)c(C(=O)Nc2ccccc2F)sc1=S	-1	-16	2	-6	.	.	.
COC(=O)c1cc(NC(=O)C23CCC(C)(C(=O)O2)C3(C)C)cc(C(=O)OC)c1 (stereo not drawn)	-2	-38	7	-11	.	.	.
O=C(c1ccco1)N1CCN(C2CC(=O)N(c3ccccc3)C2=O)CC1 (stereo not drawn)	-6	14	5	0	.	.	.
CC(C)(C)CC(=O)Nc1cc(S(=O)(=O)N2CCCCCC2)ccc1Cl	.	11	60*	11	17	5	-20
O=c1[nH]c2cc(Cl)c(Br)cc2o1	.	.	9	.	.	.	.
